In all, about 420,000 compounds went through this assay and about 50,000 (12%) were called active. Roughly 26% stayed inconclusive and do not appear here. For the sample, actives were picked, then their nearest neighbours and some compounds at random. Unmarked numbers belong to inactive results. Calls follow the shape of the dose curve; as a rule, active = well fitted inhibition curve with a large enough effect; inconclusive = small, poorly fitted or top-dose-only effect; inactive = flat fitted curve, though single readings scatter.
Experiment: qHTS for Inhibitors of human tyrosyl-DNA phosphodiesterase 1 (TDP1): qHTS in cells in presence of CPT; also: nearly all actives have a fitted effect of over 55% in size
Settings: chicken DT40 Tdp1-/-;hTDP1 cells + 20 nM CPT, ATP luminescence, 48 h; series mostly up to 46.2 µM; activity change, negative = growth inhibition: at the top concentration
Procedure, shortened: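 Cell growth measured by CellTiter-Glo luminescence after a minimum 48 h, 37 C compound exposure with 20 nM CPT in Tdp1-knockout DT40 cells stably expressing hTDP1, seeded 400/well; qHTS titration format.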
% is scaled to controls: 0 for no effect and ±100 for the full control effect; potency is read from the fitted curve at half-maximal effect.

Compound	activity change, negative = growth inhibition [%]	Potency
Cc1ccc(NC(=O)C2(N3CCC3=O)CCCCC2)cc1	2.09	
Cc1nn(-c2ccccc2)c(C)c1NC(=O)COC(=O)c1cc(Cl)ccc1O	-1.94	
O=C(CCS(=O)(=O)c1ccccc1)NC1CCCC1	-12.6	
COCCNC(=O)C1CCN(C(=O)C2CC(=O)N(c3ccc(C)cc3)C2)CC1 (centres undefined)	10.4	
CC1=C(C(=O)N2CCOCC2)CC(CC(=O)NCCCN(C)C)C(=O)N1Cc1ccc(C(C)(C)C)cc1 (centres undefined)	5.4	
CCCc1nnc(SCC(=O)N2C(C)CCCC2C)n1CC (centres undefined)	4.32	
Cc1ccc2c(cnn2C(=O)CCC(=O)NC2CCCC2)c1	0.0617	
CCN(CC)S(=O)(=O)c1ccc(NC(=O)CN(c2cccc(F)c2)S(C)(=O)=O)cc1	-21.7	
O=C(Cc1ccccc1)Nc1c(Cl)ccc2nsnc12	-1.89	
COc1ccc(C(CCNCc2ccccc2F)c2ccc(F)cc2)cc1 (centres undefined)		16.4 µM (active)
O=C(NCCN1CCOC1=O)C1CCC(=O)N(CCc2ccc(Cl)cc2)C1 (centres undefined)	-3.33	
O=C(c1cccc(Br)c1)N1CCN(C2=NS(=O)(=O)c3ccccc32)CC1	3.46	
CCCCN(C=O)c1c(CC)nc2c(OCCC3CCCCC3)cccn12		16.4 µM (active)
Nc1nonc1-n1nnc(C(=O)N/N=C/C2CCCCC2)c1-c1ccccc1	-15	
Clc1ccc(-n2nnnc2-c2cnc(-c3ccccn3)nc2-c2cccs2)cc1		6.51 µM (active)
O=C(NNC(=O)c1cc(-c2ccccc2Cl)nc2ccccc12)c1csc(N2CCOCC2)n1	-20.9	
COc1cc(N=Cc2c(O)[nH]c3ccccc23)cc(OC)c1OC		20.6 µM (active)
O=C(NCc1ccco1)c1ccc(NS(=O)(=O)c2cccc([N+](=O)[O-])c2)cc1	-13.8	
Cc1ccc(NC(=O)[C@H](Cc2ccccc2)NC(=O)C2CCNCC2)cc1	-4.44	
NC1=CC(=O)C(=O)c2cccnc21		3.66 µM (active)
CCS(=O)(=O)N1Cc2ccccc2CC1C(=O)Nc1ccc(OC)cc1OC (centres undefined)	-16.2	
COc1ccc(-c2cc(C(F)(F)F)n3nc(-c4ccccc4)cc3n2)cc1OC		10.3 µM (active)
Cc1ccnc(NS(=O)(=O)c2ccc(NC(=O)c3oc4ccccc4c3C)cc2)n1	-7.62	
Brc1cc(Br)c(Oc2cc(Br)c(Br)cc2Br)cc1Br	1.97	
O=C1CCC[C@@H]2CC(N3CCCCC3)C[C@@H]3CCN1[C@H]23 (some centres undefined)		inactive
CCc1nnc(NC(=O)c2cc(S(=O)(=O)N3CCCCC3)ccc2C)s1	-3.57	
COc1cccc(C(=O)Nc2cc3c(cc2Br)OCCCO3)c1	-23	

Compound	activity change, negative = growth inhibition [%]	Potency
COc1ccc(/C=C/C(=O)Nc2cccnc2)cc1OC	16.1	
O=C(CSc1cccc2cccnc12)N/N=C/c1cccnc1		23.1 µM (active)
c1csc(-c2nnc(COc3ccc4c(c3)OCO4)o2)c1	11.7	
CSc1nc2nc3c(c(=O)n2[nH]1)CCC3	-5.28	
O=C(OCC(=O)N1CCCC1)c1ccc(Cl)nc1	-5.05	
NC(=O)CSc1nnc(-c2cccc(S(=O)(=O)N3CCOCC3)c2)o1	-6.32	
O=C(NCc1cccs1)C(=O)NCC1OCCCN1S(=O)(=O)c1ccc(F)cc1 (centres undefined)	-20.4	
Cn1c(N)c(C(=O)COC(=O)COc2ccc(Cl)cc2)c(=O)n(C)c1=O	3.59	
O=C(COC(=O)c1ccc(O)cc1O)NC(=O)c1ccccc1	-17.2	
C[C@@H](NC(=O)c1nc[nH]c1C(=O)N1CCN(C(=O)OC(C)(C)C)CC1)c1ccccc1	-20.9	
CC1(C)CCc2cc(S(=O)(=O)N3CCN(c4nc(-c5cccs5)nc5ccccc45)CC3)ccc2O1	-8.77	
COc1cccc(CSc2nc3nc(C)cc(C)n3n2)c1	-4.29	
Cc1ccc(CNC(=O)Nc2nnc([C@H]3C[C@H](O)[C@@H](CO)O3)s2)cc1	1.01	
Cc1nc2c(C(=O)NCc3ccc4c(c3)OCO4)c[nH]n2c(=O)c1Cc1ccccc1F	-16.8	
CN(CC(=O)Nc1ccc(OC(F)(F)F)cc1)C(=O)C1CCC1	-22.9	
CNC[C@@H]1Oc2c(NS(C)(=O)=O)cccc2C(=O)N([C@@H](C)CO)C[C@H]1C	-3.82	
CCCC(=O)NC(=S)Nc1ccc(CN2CCOCC2)cc1	4.02	
CCOC(=O)c1sc(C)c2c1NC(C)(c1cccc3ccccc13)NC2=O (centres undefined)		25.9 µM (active)
Cc1ccc(N2C(=O)CC(Nc3cccc4ccccc34)C2=O)cc1 (centres undefined)	6.75	
C[C@@H](C(=O)Nc1ccc2ccccc2c1)[C@@H]1C[C@@]1(C)[C@@H](NC(=O)c1cccnc1)c1ccccc1	-18.3	
CCCOc1ccccc1C1CC(=O)Nc2cc3c(cc21)OCO3 (centres undefined)		2.31 µM (active)
Cc1cc(C)cc(C(=O)OCC(=O)NCCNC(=O)COC(=O)c2cc(C)cc(C)c2)c1	-13.7	
CN1CCN(CCNC(=O)Nc2ccccc2[N+](=O)[O-])CC1	1.85	
COc1ccc(N2CCN(S(=O)(=O)c3ccc4c(c3)N(C(C)=O)CCO4)CC2)cc1	-25.4	
COc1ccc(-c2cc(C)nc3nc(N)nn23)cc1	-13.2	
COCCn1c(SCC(=O)Nc2nc(C)cs2)nnc1C(C)C	-14.4	
Cc1cc(C)c(S(=O)(=O)c2cc(F)ccc2C)c(=O)[nH]1	2.26	

Source: PubChem BioAssay AID686979 (National Center for Advancing Translational Sciences (NCATS), 2013)
